# Bioassay records (PubChem)
# BJeLR lethal = kills HRASV12-expressing BJeLR cells; BJeLR (HRASV12) viability, CellTiter-Glo ATP luminescence, 48 h; inhibition, % (concentration not given with the values); actives 0.17% (n = 300,000); AID 1554; in the data active means inhibition above about 50%
# Sa ugtP lethal = growth inhibition of S. aureus ugtP deletion strain. actives 0.54% (n = 330,000). growth inhibition, % (concentration not given with the values). S. aureus RN4220 ugtP deletion, OD600 growth, 16 h; in the data active means growth inhibition above about 68%;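 further: plate controls were untreated wells for no effect and antibiotic for full effect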
# Sa RN4220 lethal = S. aureus RN4220 growth inhibition | OD600, 16 h | inhibition, % (no concentration beside the values) | actives 0.33% (n = 330,000) | AID 1259311; in the data active means inhibition above about 85%;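 further: plate controls were untreated cells for no effect and reference antibiotic for full effect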
# Numbers without * were called inactive; · = no result shown. Most compounds without a hit are left out; they make up all but 0.65% or so of the library.
SMILES,BJeLR lethal,Sa ugtP lethal,Sa RN4220 lethal
O=C(c1nnsc1S(=O)c1ccc(Cl)cc1)N1CCOCC1 (stereo not given),-4.0,100.5*,95.4*
CCCn1c2c(c(=N)c3c1CCC3)CCC2,4.4,9.0,3.4
O=C(NCc1nc(-c2ccc(C(F)(F)F)cc2)no1)Nc1ccc(F)cc1F,-1.0,-6.1,-2.1
Cc1cc(C)cc(NC(=S)Nc2ccc(Cl)c(Cl)c2)c1,-5.1,100.7*,99.9*
CC1CC1C(=O)N1CCN(S(=O)(=O)c2cc(C(F)(F)F)cc(C(F)(F)F)c2)CC1 (stereo not given),·,96.1*,86.5*
O=C(NN=Cc1ccccc1)c1[nH]c2ccc(Br)cc2c1-c1ccccc1,·,-14.0,-3.2
CCOC(=O)C1CCN(C=C2C(=O)NC(=S)N(c3cccc(OC)c3)C2=O)CC1,·,-0.1,2.2
Cc1ccccc1Nc1nc(N)nc(CCl)n1,66.9*,2.5,2.3
CCN(c1ccccc1)S(=O)(=O)c1cccc(C(=O)OCc2nc3sc(C)c(C)c3c(=O)[nH]2)c1,-2.6,-7.3,5.4
COc1cccc(N(C(=O)c2snc(C(N)=O)c2N)C(C(=O)NCC2CCCO2)c2cccs2)c1 (stereo not given),-10.1,-3.2,3.8
Cc1nc2cc(C(=O)OCC(=O)Nc3cccc(Cl)c3)ccc2n1-c1ccccc1,-11.7,99.4*,-3.2
Cc1ccc(OCC(=O)c2c(O)c3ccccc3oc2=O)cc1C,3.9,57.9,57.8
O=C(O)c1ccc(NC2=CC(=NS(=O)(=O)c3ccccc3)c3ccccc3C2=O)cc1,·,2.1,10.9
CC1(c2nnc(Cc3ccccc3)o2)CC(c2ccncc2)=NO1 (stereo not given),-1.1,0.4,-1.8
c1ccc2nc(-c3nc4ccccc4o3)ccc2c1,53.4*,0.8,1.5
COc1ccc(Cn2c(=O)[nH]c3cc(C(=O)Nc4ccccc4C)ccc32)cc1,-4.3,0.1,-8.4
O=C(CCCCCCCCCCC(=O)NCc1cccnc1)NCc1cccnc1,74.3*,4.4,2.1
c1cc2c(cc1-c1[nH]ncc1CN1CC3C[C@@H]4CC1C[C@H](C3)C4)OCO2,-1.0,3.2,1.0
O=C(Nc1ccccc1)c1nnsc1S(=O)c1ccc(Cl)cc1 (stereo not given),-14.0,100.5*,100.3*
COc1ccc(NC(=O)C2CCCN(c3nn4c(=O)cc(C)nc4s3)C2)cc1 (stereo not given),0.3,5.3,7.5
O=C(CN(c1ccccc1F)S(=O)(=O)c1ccccc1)NC1CCCCCC1,-3.9,4.5,5.0
Cc1ccn2cc(C(=O)Nc3cccc(C(=O)NC4CC4)c3)nc2c1,·,4.0,0.3
Clc1cccc(/C=N/Nc2nc(Cl)nc3ccccc23)c1,-0.7,·,·
COc1ccc(-c2nc(/C=C3\C(C)=Nc4ccccc43)c(O)o2)cc1,-3.6,92.5*,91.3*
Cc1ccc(-n2[nH]c(C)c(C=Nc3ccc4[nH]c(=O)[nH]c4c3)c2=O)cc1,25.7,·,·
SMILES,BJeLR lethal,Sa ugtP lethal,Sa RN4220 lethal
CC[n+]1c(/C=C/Nc2ccccc2)sc2ccccc21,11.4,-6.5,7.6
Cc1ccccc1NC(=O)CCC(=O)NN=Cc1cc([N+](=O)[O-])ccc1O,·,84.8*,94.8*
COCC(C)n1c(SCC(=O)N2CCc3ccccc3C2)nc2ccccc2c1=O (stereo not given),-10.3,1.9,2.7
O=C1CCCc2c1ccc1ccccc21,·,0.1,6.6
O=C(c1cccc(S(=O)(=O)N2CCCC2)c1)N1CCCC(C(F)(F)F)C1 (stereo not given),1.9,0.2,3.9
O=S(=O)(Nc1cccc(-c2nc3cccnc3s2)c1)c1ccc2c(c1)CCCC2,6.1,92.9*,16.0
CCn1nc(CC(=O)Nc2ccc(-n3cnnn3)c(OC)c2)c2ccccc2c1=O,-1.2,-2.5,1.7
COc1ccc(-c2ccc(/C=C3\C(=O)N(c4ccccc4)N=C3c3ccccc3)o2)c([N+](=O)[O-])c1,1.8,1.9,-7.2
Cc1ccc(/C=C2\SC(=S)N(CCCC(=O)N3CCOCC3)C2=O)cc1,88.8*,5.7,0.8
COc1ccc(CC(=O)OCC(=O)Nc2c(C)n(C)n(-c3ccccc3)c2=O)cc1OC,·,3.6,2.0
Cc1nc(CNS(=O)(=O)c2ccc3ccccc3c2)cs1,12.6,0.8,4.3
COc1ccc(/C=C/C(=O)OCC(=O)NC2CCCC2)c(OC)c1,·,46.9,3.5
CCOC(=O)c1cnc2ccc(OCC)cc2c1N(C)Cc1ccccc1,1.2,-15.3,-16.3
CCOC(=O)CSc1c(-c2ccccc2)c2cc(Cl)ccc2[nH]c1=O,-1.7,-20.1,-0.5
CC1(C)CC1C(=O)Nc1ccc([N+](=O)[O-])cc1Br (stereo not given),3.0,9.1,5.7
Cc1onc(-c2c(Cl)cccc2Cl)c1COC(=O)c1ccc(Cl)cc1,0.9,88.6*,4.9
COc1cccc(S(=O)(=O)NCc2ccc(C(=O)Nc3ccc(Cl)c(Cl)c3)cc2)c1,6.9,-14.8,-5.3
Cc1ccc2nnnc(-c3ccccc3)c2c1,-0.9,9.3,3.5
COc1ccc(/C=N/Nc2ncnc3sc4c(c23)CCCC4)cc1OC,2.9,·,·
O=C(c1nnsc1S(=O)(=O)c1ccc(Cl)cc1)N1CCOCC1,-2.3,19.0,10.0
CCOC(=O)c1cc(-c2ccc(C)c([N+](=O)[O-])c2)nc2c1c(=O)n(C)c(=O)n2C,-10.4,11.5,-2.1
CC(=O)C1=C(c2ccc(Br)cc2)C(=O)c2ccccc2C1=O,28.6,96.7*,97.2*
COc1c(N2CCN(C(=S)Nc3ccc(F)cc3)C(C)C2)c(F)cc2c(=O)c(C(=O)O)cn(C3CC3)c12 (stereo not given),-2.0,99.0*,100.1*
CN(/N=C/c1cc([N+](=O)[O-])ccc1O)c1ccccc1,-1.1,·,·
O=C(Nc1ccccc1)Nc1cc(Cl)cc(Cl)c1,-4.2,·,·
SMILES,BJeLR lethal,Sa ugtP lethal,Sa RN4220 lethal
CN(Cc1ccccc1)C(=O)NC1CCCCC1,-0.2,-0.9,4.4
Nc1nn2c(-c3ccccc3)cc(=O)[nH]c2c1N=Nc1ccc(O)cc1,-2.0,39.3,15.5
Cc1ccccc1Nc1nc(N)nc(CN(C)c2ccccc2)n1,8.2,0.9,3.6
O=C(N/N=C/c1cc([N+](=O)[O-])ccc1O)C12CC3CC(CC(C3)C1)C2,8.3,·,·
COC(=O)c1cc(NC(=S)Nc2cc(Cl)cc(Cl)c2)cc(C(=O)OC)c1,-1.6,99.3*,99.2*
Cc1ccc(S(=O)(=O)c2c(N)n(Cc3ccco3)c3nc4ccccc4nc23)cc1,-5.3,-11.6,-7.8
CCC1Sc2ccc(S(=O)(=O)Nc3ccc(OC)cc3)cc2NC1=O (stereo not given),2.3,93.1*,95.7*
CCOc1ccc(Oc2ccc(NS(=O)(=O)c3cc(C(=O)O)ccc3Cl)cc2)cc1,·,1.3,0.1
COc1ccc(N(C(=O)CCl)C(C(=O)NCCc2ccccc2)c2cccs2)cc1Cl (stereo not given),139.3*,8.2,36.2
CN(C)CCNC(=O)c1cc2c(s1)-c1ccc(Cl)cc1SC2,78.7*,·,·
Cc1cc(C=C2SC(=S)NC2=O)c(C)[nH]1,·,-0.3,13.1
O=C(Nc1ccccc1)Nc1cc(OCC(F)(F)F)cc(OCC(F)(F)F)c1,23.5,93.8*,90.4*
FC(F)(F)c1cccc(Cn2c3[n+](c4ccc(C(F)(F)F)cc42)CCCCC3)c1,2.8,2.5,6.4
CSc1ccc(CN(C)CC(=O)Nc2ccc(C)cc2Br)cc1,11.8,89.5*,8.3
